# Reference: PubChem BioAssay
# Records with an inconclusive call do not appear. Calls of active or inactive are those of the source. Unless noted, how the calls were made is not given here. Peptide text beside a SMILES is read from it.
# Experiments:
# [1] = yeast TOR pathway RPL19A-GFP modulators, primary screen, cell-based, S. cerevisiae, multiplex flow cytometry (AID 1862; in the data active means percent of DMSO control GFP below about 86%;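 further: lower values mimic rapamycin by blocking the RPL19A rise seen in DMSO cells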); conditions: S. cerevisiae RPL19A-GFP strain, flow cytometry fluorescence, 3 h; at 10 µM; stronger effect = lower value
# [2] = modulators of MEP2-GFP levels in yeast, primary screen, S. cerevisiae, multiplex flow cytometry (AID 1867;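 active means GFP response, as percent of the DMSO control, above the screen-wide mean plus 3 SD, about 139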;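 further: median GFP channel fluorescence of barcode-gated MEP2-GFP cells measured by flow cytometry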); conditions: S. cerevisiae MEP2-GFP strain, 3 h, at 10 µM, stronger effect = higher value
# [3] = modulators of CIT2-GFP expression in yeast, primary screen, S. cerevisiae, GFP fusion, multiplex flow cytometry (AID 1870;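 active means percent response above a set limit, the screen-wide mean plus 3 SD, cut at about 130% in these data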;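 further: barcoded CIT2-GFP strain pooled with four other GFP strains with rapamycin as positive control; median GFP fluorescence per well over plate mean of DMSO wells so 100% = DMSO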); conditions: 3 h, at 10 µM, stronger effect = higher value
# [4] = modulators of LAP4-GFP expression in yeast, primary screen, S. cerevisiae, multiplex flow cytometry (AID 1873;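 active means GFP signal, as percent of the solvent control, above the screen mean plus 3 SD, about 149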); conditions: 3 h, at 10 µM, stronger effect = higher value
# [5] = inhibitors of CD8+ T cell-vesicle binding, pilot screen, LFA-1/ICAM-1 modulator project, MLPCN validation set, flow cytometry (AID 2523;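 active means response below a set limit, under 55% cells CD8-positive and vesicle-bound, and CD8 cells' 90th-percentile brightness under 279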;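 on vesicle binding response: mean PE anti-B7-1 fluorescence of CD8+ cells relative to row control; 100% = QL9-loaded vesicles with DMSO vehicle in the same plate row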); conditions: 2C mouse CD8+ T cells, at 7 µM, stronger effect = lower value; double positive events: measured here: CD8+/vesicle+ event percentage
# [6] = superoxide lowering in aged yeast cells, pilot screen, validation compound set (AID 2706;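 active means superoxide response below 65% of plate, a cut near 3 SD across the whole screen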;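 further: yeast exposed to compound for one week at 30 degrees C before staining; 100% = mean of all compound wells on the same plate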); conditions: S. cerevisiae aging, superoxide DHE fluorescence; at 10 µM; stronger effect = lower value
# [7] = molecular target: Beta-adrenergic receptor kinase 1 (Homo sapiens) (UniProt P25098); experiment: GRK2 binders displacing RNA aptamer, biochemical, validation, human GRK2, bead flow cytometry (AID 488806;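 active means aptamer binding inhibition above 30%, about 3 SD of noise from non-fluorescent compounds; inactive means inhibition at or below 30%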); conditions: bead-bound GRK2, FAM-aptamer displacement, at 10 µM, stronger effect = higher value
# Sequence of Beta-adrenergic receptor kinase 1 (Homo sapiens) (P25098 whole entry, looked up): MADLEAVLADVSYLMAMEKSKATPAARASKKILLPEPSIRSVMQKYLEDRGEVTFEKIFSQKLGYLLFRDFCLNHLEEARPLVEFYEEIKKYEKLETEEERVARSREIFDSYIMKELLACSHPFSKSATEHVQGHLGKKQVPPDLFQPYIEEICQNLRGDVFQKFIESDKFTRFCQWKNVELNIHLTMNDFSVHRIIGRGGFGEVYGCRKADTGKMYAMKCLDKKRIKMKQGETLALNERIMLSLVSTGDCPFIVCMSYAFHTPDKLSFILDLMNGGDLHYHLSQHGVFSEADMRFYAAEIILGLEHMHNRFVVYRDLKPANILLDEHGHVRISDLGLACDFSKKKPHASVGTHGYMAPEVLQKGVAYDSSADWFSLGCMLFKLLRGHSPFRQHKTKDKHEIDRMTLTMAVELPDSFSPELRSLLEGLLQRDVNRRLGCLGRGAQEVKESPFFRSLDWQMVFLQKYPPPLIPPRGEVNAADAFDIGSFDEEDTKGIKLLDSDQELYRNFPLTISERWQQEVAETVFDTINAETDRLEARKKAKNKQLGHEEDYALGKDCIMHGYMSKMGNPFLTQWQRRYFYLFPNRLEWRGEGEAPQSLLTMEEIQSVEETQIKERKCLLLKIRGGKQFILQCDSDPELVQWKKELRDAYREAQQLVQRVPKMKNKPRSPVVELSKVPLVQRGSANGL
# [8] = molecular target: AP-2 complex subunit beta (Homo sapiens) (UniProt P63010); experiment: inhibitors of arrestin peptide binding to AP2, pilot screen, biochemical, validation set, GST-AP2 beads, flow cytometry (AID 504541;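 active means inhibition above 54%, about 3 SD of non-fluorescent compounds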;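 further: AP2 carries R879A mutation and is captured from E. coli lysate; bead-bound FITC arrestin peptide fluorescence measuring arrestin peptide binding to AP2; 0% = DMSO wells and 100% = excess unlabeled arrestin peptide control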); conditions: FITC arrestin peptide, at 10 µM, stronger effect = higher value
# Sequence of AP-2 complex subunit beta (Homo sapiens) (P63010 whole entry, looked up, one chain of several): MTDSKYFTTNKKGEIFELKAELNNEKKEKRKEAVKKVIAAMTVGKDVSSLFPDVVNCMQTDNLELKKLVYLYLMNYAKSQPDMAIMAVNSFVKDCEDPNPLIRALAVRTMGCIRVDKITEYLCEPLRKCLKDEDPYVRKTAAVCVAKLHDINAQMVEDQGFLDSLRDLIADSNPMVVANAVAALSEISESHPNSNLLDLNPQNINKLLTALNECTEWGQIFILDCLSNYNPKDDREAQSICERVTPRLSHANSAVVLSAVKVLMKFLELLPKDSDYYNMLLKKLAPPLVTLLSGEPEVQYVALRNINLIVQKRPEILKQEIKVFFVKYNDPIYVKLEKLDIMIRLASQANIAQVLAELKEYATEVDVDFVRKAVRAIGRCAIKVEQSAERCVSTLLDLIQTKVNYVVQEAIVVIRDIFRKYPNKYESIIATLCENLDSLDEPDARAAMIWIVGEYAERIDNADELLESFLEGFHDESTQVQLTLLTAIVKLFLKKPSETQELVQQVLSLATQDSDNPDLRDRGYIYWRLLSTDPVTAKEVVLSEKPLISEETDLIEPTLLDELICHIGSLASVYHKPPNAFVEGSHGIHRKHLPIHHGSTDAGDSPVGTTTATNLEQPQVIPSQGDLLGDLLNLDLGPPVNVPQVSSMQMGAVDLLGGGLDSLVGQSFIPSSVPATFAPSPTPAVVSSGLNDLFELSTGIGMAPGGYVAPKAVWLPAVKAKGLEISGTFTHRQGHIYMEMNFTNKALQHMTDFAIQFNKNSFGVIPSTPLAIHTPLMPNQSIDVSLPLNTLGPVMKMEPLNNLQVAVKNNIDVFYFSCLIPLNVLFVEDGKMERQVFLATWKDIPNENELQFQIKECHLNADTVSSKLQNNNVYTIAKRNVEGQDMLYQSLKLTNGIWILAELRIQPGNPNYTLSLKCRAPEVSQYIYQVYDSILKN
# [9] = yeast V-ATPase proton transport modulators, S. cerevisiae, pHLuorin, HTS validation (AID 504600; in the data active means response above about 15%;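 further: plate controls were DMSO for no effect and reference compound for full effect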); conditions: S. cerevisiae pHLuorin cytosolic pH, at 10 µM, stronger effect = higher value
# [10] = test system: anti-desmoglein-3 scFv antibody binding to human DSG3; experiment: inhibitors of anti-DSG3 scFv binding to DSG3, pilot screen, biochemical, validation compound set, bead-based, flow cytometry (AID 588368;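 active means binding below the plate cutoff, the plate median minus 3 SD, with a reading above zero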;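 further: signal is the median channel fluorescence of bead-bound GFP antibody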); conditions: Protein G beads, DSG3-Fc, scFv-GFP binding, at 10 µM, stronger effect = lower value
# [11] = test system: Botulinum neurotoxin type F light chain protease (Clostridium botulinum); experiment: Botulinum neurotoxin type F light chain protease inhibition, multiplex microsphere flow cytometry, validation set (AID 588459); conditions: multiplex microsphere protease substrate cleavage assay, at 10 µM, stronger effect = higher value
# [12] = molecular target: Botulinum neurotoxin type A (Clostridium botulinum) (UniProt P0DPI0); experiment: BoNT/A light chain protease inhibitors, biochemical, multiplex microsphere flow cytometry, validation set (AID 588460); conditions: at 10 µM, stronger effect = higher value
# Sequence of Botulinum neurotoxin type A (Clostridium botulinum) (P0DPI0 whole entry, looked up): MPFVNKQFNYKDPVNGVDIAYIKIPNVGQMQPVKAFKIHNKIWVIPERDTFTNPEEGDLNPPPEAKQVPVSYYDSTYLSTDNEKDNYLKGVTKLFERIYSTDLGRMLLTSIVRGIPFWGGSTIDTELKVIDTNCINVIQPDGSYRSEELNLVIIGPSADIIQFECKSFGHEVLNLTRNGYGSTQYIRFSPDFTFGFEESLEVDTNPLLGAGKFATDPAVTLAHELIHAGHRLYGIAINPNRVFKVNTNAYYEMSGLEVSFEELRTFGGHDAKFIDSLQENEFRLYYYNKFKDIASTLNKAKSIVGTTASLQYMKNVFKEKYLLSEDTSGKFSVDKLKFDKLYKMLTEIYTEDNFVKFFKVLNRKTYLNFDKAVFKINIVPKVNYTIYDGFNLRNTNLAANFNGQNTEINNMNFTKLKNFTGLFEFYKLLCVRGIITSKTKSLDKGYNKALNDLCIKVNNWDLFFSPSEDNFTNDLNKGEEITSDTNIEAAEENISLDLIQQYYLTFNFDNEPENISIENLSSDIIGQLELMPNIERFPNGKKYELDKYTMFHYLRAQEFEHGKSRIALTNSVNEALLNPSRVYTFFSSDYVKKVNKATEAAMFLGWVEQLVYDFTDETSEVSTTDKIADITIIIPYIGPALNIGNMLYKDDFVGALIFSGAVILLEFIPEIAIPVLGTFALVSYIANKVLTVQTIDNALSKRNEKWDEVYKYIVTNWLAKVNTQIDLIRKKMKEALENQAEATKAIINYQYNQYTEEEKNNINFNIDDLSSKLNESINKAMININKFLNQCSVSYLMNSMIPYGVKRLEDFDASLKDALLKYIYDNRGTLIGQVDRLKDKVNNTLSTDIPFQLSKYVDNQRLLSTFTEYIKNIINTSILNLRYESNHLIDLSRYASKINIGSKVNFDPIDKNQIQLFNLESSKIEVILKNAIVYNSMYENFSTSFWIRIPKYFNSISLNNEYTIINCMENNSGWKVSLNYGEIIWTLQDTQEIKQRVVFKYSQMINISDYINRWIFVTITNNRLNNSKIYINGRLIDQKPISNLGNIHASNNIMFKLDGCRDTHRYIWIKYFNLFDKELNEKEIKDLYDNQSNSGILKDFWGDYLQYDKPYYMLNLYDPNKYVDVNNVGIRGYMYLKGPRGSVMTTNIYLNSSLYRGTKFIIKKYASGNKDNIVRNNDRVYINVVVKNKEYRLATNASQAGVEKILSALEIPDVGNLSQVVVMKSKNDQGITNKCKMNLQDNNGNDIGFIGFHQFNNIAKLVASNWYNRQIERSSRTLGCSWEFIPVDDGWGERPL
# [13] = molecular target: Lethal factor (Bacillus anthracis) (UniProt P15917); experiment: Lethal factor protease inhibitors, Bacillus anthracis, multiplex microsphere cleavage assay, validation set (AID 588461); conditions: flow cytometry, at 10 µM, stronger effect = higher value
# Sequence of Lethal factor (Bacillus anthracis) (P15917 whole entry, looked up): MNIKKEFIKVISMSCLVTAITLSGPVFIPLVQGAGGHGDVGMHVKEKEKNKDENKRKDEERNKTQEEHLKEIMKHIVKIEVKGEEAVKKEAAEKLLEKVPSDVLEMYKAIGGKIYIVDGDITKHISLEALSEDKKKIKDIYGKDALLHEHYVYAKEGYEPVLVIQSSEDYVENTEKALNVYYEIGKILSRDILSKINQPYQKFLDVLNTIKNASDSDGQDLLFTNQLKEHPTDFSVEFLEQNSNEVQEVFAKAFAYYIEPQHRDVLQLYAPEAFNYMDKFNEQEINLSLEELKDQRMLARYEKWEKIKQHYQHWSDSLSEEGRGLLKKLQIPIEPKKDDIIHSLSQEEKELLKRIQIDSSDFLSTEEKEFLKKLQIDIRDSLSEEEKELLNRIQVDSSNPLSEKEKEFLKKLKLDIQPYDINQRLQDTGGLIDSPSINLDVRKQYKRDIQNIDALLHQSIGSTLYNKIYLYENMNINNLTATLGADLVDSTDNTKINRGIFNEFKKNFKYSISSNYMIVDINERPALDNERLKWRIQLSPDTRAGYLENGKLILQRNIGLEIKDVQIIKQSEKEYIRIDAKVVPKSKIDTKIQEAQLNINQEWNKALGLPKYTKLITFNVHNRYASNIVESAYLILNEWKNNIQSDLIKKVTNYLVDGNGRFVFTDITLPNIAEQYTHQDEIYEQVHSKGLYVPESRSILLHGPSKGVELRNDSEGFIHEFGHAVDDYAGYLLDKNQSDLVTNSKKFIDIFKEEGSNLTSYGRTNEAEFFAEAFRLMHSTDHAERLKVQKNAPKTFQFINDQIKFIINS
# [14] = inhibitors of fungal efflux pumps CDR1, CDR2, MDR1, pilot screen, validation compound set, multiplex, phenotypic (AID 588506;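 active means efflux inhibition above 0.42, the validation set average plus 4 SD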;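 further: Nile Red retained in cells so higher fluorescence means more efflux inhibition; 0 = negative control wells and 1 = enniatin B 25 µM full block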); conditions: S. cerevisiae pump-expressing triplex, Nile Red efflux flow cytometry; at 10 µM; stronger effect = higher value
# [15] = molecular target: ATP-binding cassette sub-family B member 6 (Homo sapiens) (UniProt Q9NP58); experiment: ABCB6 transporter inhibitors, pilot screen, K562-ABCB6 cells, flow cytometry, validation set (AID 588550;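 active means inhibition above the screen-wide mean plus 3 SD, about 51%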;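 further: 0% = DMSO wells and 100% = benzethonium chloride 70 µM positive control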); conditions: K562-ABCB6 porphyrin accumulation, 1 h, at 10 µM, stronger effect = higher value
# Sequence of ATP-binding cassette sub-family B member 6 (Homo sapiens) (Q9NP58 whole entry, looked up): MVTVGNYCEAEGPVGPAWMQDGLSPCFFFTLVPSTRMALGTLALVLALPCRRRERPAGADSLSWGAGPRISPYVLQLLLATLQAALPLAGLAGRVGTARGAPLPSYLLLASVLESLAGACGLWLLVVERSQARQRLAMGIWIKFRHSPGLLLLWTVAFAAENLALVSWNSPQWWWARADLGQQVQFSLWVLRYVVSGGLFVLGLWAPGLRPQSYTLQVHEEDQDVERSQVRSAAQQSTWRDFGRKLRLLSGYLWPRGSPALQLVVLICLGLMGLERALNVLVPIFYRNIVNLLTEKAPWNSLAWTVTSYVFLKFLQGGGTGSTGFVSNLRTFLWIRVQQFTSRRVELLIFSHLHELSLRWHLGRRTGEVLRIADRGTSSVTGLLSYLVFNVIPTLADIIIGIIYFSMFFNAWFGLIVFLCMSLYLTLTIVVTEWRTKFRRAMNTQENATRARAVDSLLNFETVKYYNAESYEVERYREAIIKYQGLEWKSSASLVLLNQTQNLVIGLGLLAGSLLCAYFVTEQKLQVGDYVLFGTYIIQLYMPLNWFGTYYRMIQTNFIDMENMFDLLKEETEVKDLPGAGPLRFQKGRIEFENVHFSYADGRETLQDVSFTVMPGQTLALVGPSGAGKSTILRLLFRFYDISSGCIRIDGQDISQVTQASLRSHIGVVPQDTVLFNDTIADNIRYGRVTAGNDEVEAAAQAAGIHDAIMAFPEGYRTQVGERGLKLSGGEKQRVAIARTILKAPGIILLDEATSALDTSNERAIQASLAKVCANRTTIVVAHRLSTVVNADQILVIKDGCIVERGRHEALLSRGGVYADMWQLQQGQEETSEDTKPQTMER
# [16] = promoters of myeloid differentiation in arrested cells, primary screen, cell-based, GFP/MAC1 double positive, flow cytometry, validation set (AID 588685;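 active means differentiation response of at least 50%, scaled between solvent and reference control, from cells with both markers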;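 further: compound exposure lasts four days before antibody staining and flow analysis; 0% = DMSO wells and 100% = 5 µM fulvestrant positive control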); conditions: ER-HoxA9 marrow cells, stronger effect = higher value
# [17] = molecular target: Integrin beta-1 (Homo sapiens) + Integrin alpha-4 (Homo sapiens) (UniProt P13612+P05556); experiment: inhibition of HUTS-21 binding to VLA-4, pilot screen, VLA-4 allosteric modulator project, U937 cells, HUTS-21 mAb, flow cytometry, validation set (AID 2674;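 active means inhibition above 50%, about 3 SD of the validation set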;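 further: antibody binding induced by the VLA-4 ligand LDV present at three times its Kd; 0% = LDV ligand with antibody and no compound and 100% = antibody without LDV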); conditions: HUTS-21 LIBS mAb binding, at 6.7 µM, stronger effect = higher value
SMILES,percent of DMSO control GFP [1],GFP response vs DMSO [2],percent response of DMSO control [3],GFP response vs DMSO [4],double positive events [5] [%],vesicle binding response [5],superoxide response (% of plate) [6],aptamer binding inhibition [7],inhibition [8],response [9],binding (% of control) [10],inhibition [11],inhibition [12],inhibition [13],efflux inhibition (fraction of control) [14],inhibition [15],differentiation response [16],inhibition [17]
COc1ccc(Cc2nccc3cc(OC)c(OC)cc23)cc1OC,101% (inactive),96.7% (inactive),94.9% (inactive),98.7% (inactive),59.9,146% (inactive),96% (inactive),4% (inactive),-1.6% (inactive),-0.83% (inactive),108% (inactive),1.7% (inactive),0.2% (inactive),3.7% (inactive),0.49 (active),4% (inactive),6.49% (inactive),
CC(C)CC12CN3CCN(CC(C3)C1O)C2 (configuration not stated),89.8% (inactive),116% (inactive),111% (inactive),89.7% (inactive),65.4,153% (inactive),91.5% (inactive),-7% (inactive),-0.1% (inactive),-1.9% (inactive),110% (inactive),3.6% (inactive),-0.7% (inactive),-4.5% (inactive),-0.28 (inactive),13% (inactive),10.6% (inactive),-2.27% (inactive)
CCNC(=S)N(C)CCc1cc2c(c(OC)c1C=C1C(=O)N(C)C(=O)N(C)C1=O)OCO2,98.1% (inactive),95.9% (inactive),91% (inactive),96.4% (inactive),62.5,168% (inactive),89.1% (inactive),4% (inactive),27.6% (inactive),-7.44% (inactive),100% (inactive),1.8% (inactive),1.4% (inactive),1.3% (inactive),-0.16 (inactive),-16% (inactive),6.26% (inactive),15.6% (inactive)
O=C1CC[C@@]2(O)[C@H]3Cc4ccc(O)c5c4[C@@]2(CCN3CC2CC2)[C@H]1O5,98.3% (inactive),126% (inactive),96.6% (inactive),84.7% (inactive),63.4,207% (inactive),95.9% (inactive),2% (inactive),-0.81% (inactive),1.19% (inactive),107% (inactive),,,,-0.02 (inactive),14% (inactive),-3.28% (inactive),1.61% (inactive)
O=c1[nH]c2ccccc2n1CCCN1CCC(n2c(=O)[nH]c3cc(Cl)ccc32)CC1,99.1% (inactive),109% (inactive),91% (inactive),112% (inactive),55.1,240% (inactive),114% (inactive),1% (inactive),-6.83% (inactive),-0.17% (inactive),101% (inactive),,1.3% (inactive),-2.2% (inactive),-0.1 (inactive),2% (inactive),-34.4% (inactive),-4.52% (inactive)
C[C@H]1CCC/C=C/C2C[C@H](O)CC2[C@H](O)/C=C/C(=O)O1 (some centres not stated),106% (inactive),111% (inactive),99.7% (inactive),100% (inactive),62.5,166% (inactive),92.8% (inactive),1% (inactive),,-4.42% (inactive),85.8% (inactive),4% (inactive),-0.8% (inactive),2.7% (inactive),0.31 (inactive),17% (inactive),32% (inactive),0.25% (inactive)
C[C@@H]1O[C@@H](O[C@H]2C[C@@H](O)[C@]3(CO)[C@H]4[C@H](O)C[C@]5(C)[C@@H](C6=CC(=O)OC6)CC[C@]5(O)[C@@H]4CC[C@]3(O)C2)[C@H](O)[C@H](O)[C@H]1O,108% (inactive),104% (inactive),102% (inactive),107% (inactive),69,183% (inactive),103% (inactive),7% (inactive),-1.72% (inactive),0.97% (inactive),101% (inactive),0.6% (inactive),-0.5% (inactive),0.4% (inactive),,4% (inactive),1.91% (inactive),1.44% (inactive)
COc1ccc2c(c1)CC1(CN2C)C(=O)NC(=O)N(CCc2ccccc2)C1=O (configuration not stated),101% (inactive),98.3% (inactive),96.6% (inactive),88.1% (inactive),65.8,263% (inactive),,-3% (inactive),-4.29% (inactive),1.95% (inactive),104% (inactive),3.8% (inactive),1.1% (inactive),-1.5% (inactive),-0.07 (inactive),27% (inactive),27.6% (inactive),-3.57% (inactive)
COc1ccc(C(=O)N2CCCC2=O)cc1,104% (inactive),107% (inactive),105% (inactive),130% (inactive),61.6,241% (inactive),94.5% (inactive),-4% (inactive),61% (active),2.82% (inactive),100% (inactive),,,,-0.04 (inactive),4% (inactive),3.88% (inactive),-6.23% (inactive)
COC1=CC(=O)OC(/C=C/c2ccccc2)C1 (configuration not stated),102% (inactive),105% (inactive),105% (inactive),104% (inactive),56.3,194% (inactive),101% (inactive),-1% (inactive),47% (inactive),-10.4% (inactive),106% (inactive),3.9% (inactive),1.1% (inactive),5.6% (inactive),0.06 (inactive),4% (inactive),22.4% (inactive),13.8% (inactive)
CC(C)C[C@H](NC(=O)[C@@H]1CCCN1C(=O)[C@@H](N)Cc1ccc(O)cc1)C(=O)NCC(N)=O (H-YPLG-NH2),108% (inactive),101% (inactive),110% (inactive),89.3% (inactive),63.1,186% (inactive),95.5% (inactive),1% (inactive),2.65% (inactive),-0.2% (inactive),101% (inactive),-4.4% (inactive),-0.2% (inactive),1% (inactive),-0.09 (inactive),7% (inactive),-9.89% (inactive),0.69% (inactive)
Cc1cc(Cl)ccc1OCC(=O)O,96.8% (inactive),93.8% (inactive),109% (inactive),105% (inactive),60.3,188% (inactive),108% (inactive),-4% (inactive),-8.4% (inactive),-14.2% (inactive),111% (inactive),-6.1% (inactive),-0.1% (inactive),2.4% (inactive),-0.35 (inactive),10% (inactive),-24.4% (inactive),7.22% (inactive)
c1ccc(Cn2ccnc2)cc1,97.4% (inactive),97.9% (inactive),90% (inactive),99.4% (inactive),63.8,185% (inactive),92.9% (inactive),12% (inactive),0.17% (inactive),4.53% (inactive),97.7% (inactive),5.2% (inactive),0.1% (inactive),-0.1% (inactive),0.03 (inactive),9% (inactive),-16.4% (inactive),14.7% (inactive)
[N-]=[N+]=NC1C[C@H](n2ccc(=O)[nH]c2=O)O[C@@H]1CO (some centres not stated),101% (inactive),99.9% (inactive),106% (inactive),101% (inactive),56.5,185% (inactive),97.1% (inactive),-2% (inactive),42% (inactive),-3.04% (inactive),97.7% (inactive),0.8% (inactive),-1.5% (inactive),-5.9% (inactive),0.03 (inactive),6% (inactive),-21.2% (inactive),9.09% (inactive)
NCC1(c2ccc3c(c2)OCCO3)CCCC1,98.3% (inactive),101% (inactive),97.9% (inactive),89.3% (inactive),60.7,107% (inactive),101% (inactive),1% (inactive),6.32% (inactive),-0.06% (inactive),98.8% (inactive),0.5% (inactive),-0.6% (inactive),0.5% (inactive),0.06 (inactive),6% (inactive),1.41% (inactive),-51.5% (inactive)
CN[C@H]1C[C@H]2O[C@@](C)([C@H]1OC)n1c3ccccc3c3c4c(c5c6ccccc6n2c5c31)C(=O)NC4,104% (inactive),105% (inactive),107% (inactive),84.1% (inactive),64,105% (inactive),,,0.54% (inactive),1.34% (inactive),,,,6.2% (inactive),0.14 (inactive),-76% (inactive),12% (inactive),-86.6% (inactive)
S=C1NCCN1,99.1% (inactive),109% (inactive),97.9% (inactive),102% (inactive),65.7,186% (inactive),98.2% (inactive),3% (inactive),24.8% (inactive),-0.28% (inactive),98% (inactive),,,,0.63 (active),14% (inactive),-0.2% (inactive),6.29% (inactive)
C[N+]1(C)CCN(c2ccccc2)CC1,103% (inactive),94.8% (inactive),107% (inactive),87.3% (inactive),53.4,172% (inactive),93.3% (inactive),0% (inactive),-8.27% (inactive),1.95% (inactive),100% (inactive),-7.6% (inactive),-1% (inactive),-6.3% (inactive),-0.2 (inactive),12% (inactive),-14.7% (inactive),-1.17% (inactive)
NCCc1c[nH]c2ccc(F)cc12,98.2% (inactive),103% (inactive),107% (inactive),106% (inactive),59.2,77.4% (inactive),93.9% (inactive),-1% (inactive),,6.8% (inactive),104% (inactive),-3.3% (inactive),-0.7% (inactive),-4.9% (inactive),-0.44 (inactive),2% (inactive),5.73% (inactive),18.3% (inactive)
